{"source": "paper PMC4336329", "about": "(PLoS ONE, 2015)", "note": "In all, about 310,000 compounds went through this assay and about 14,000 (4.5%) showed an effect of 50% or more. The effect is printed as a negative number. For the sample, strong results were picked, then their nearest neighbours and some compounds at random.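 Further: peak tail current of the secondary pulse compared with the same well before compound.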", "data": [{"molecular_target": "human ether-à-go-go-related gene (hERG) potassium channel (human, UniProt Q12809)", "sequence (Q12809 whole entry, looked up)": "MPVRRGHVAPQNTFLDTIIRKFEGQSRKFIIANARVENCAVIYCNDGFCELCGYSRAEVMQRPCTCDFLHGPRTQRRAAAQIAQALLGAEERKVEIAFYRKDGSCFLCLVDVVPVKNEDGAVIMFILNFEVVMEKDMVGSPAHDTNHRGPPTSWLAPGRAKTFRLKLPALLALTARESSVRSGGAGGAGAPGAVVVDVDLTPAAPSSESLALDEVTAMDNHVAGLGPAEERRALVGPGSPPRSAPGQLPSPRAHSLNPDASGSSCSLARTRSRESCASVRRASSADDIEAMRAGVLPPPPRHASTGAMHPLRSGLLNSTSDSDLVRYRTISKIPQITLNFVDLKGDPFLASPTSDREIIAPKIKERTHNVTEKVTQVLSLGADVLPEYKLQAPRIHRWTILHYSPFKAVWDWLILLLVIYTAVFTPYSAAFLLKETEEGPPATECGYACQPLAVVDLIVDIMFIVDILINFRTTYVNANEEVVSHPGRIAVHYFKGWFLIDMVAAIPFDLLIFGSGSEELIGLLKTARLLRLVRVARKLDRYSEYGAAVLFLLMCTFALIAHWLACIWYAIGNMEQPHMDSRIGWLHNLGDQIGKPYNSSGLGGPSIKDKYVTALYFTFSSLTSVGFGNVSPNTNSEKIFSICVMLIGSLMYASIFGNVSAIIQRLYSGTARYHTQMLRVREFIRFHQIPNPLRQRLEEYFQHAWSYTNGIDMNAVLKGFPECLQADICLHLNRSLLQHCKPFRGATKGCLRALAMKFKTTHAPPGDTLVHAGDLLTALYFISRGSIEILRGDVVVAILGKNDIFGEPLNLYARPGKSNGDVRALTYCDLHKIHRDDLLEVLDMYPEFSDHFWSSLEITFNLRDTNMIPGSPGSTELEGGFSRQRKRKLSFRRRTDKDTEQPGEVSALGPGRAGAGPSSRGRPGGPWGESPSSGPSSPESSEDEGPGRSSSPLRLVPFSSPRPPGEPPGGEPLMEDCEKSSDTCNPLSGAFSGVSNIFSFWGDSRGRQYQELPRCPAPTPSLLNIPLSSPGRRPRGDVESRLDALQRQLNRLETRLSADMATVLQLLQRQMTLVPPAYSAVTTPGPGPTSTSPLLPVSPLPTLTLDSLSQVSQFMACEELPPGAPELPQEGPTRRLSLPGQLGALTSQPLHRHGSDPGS", "assay": "primary screen, population patch clamp on CHO cells stably expressing hERG; higher = less effect of the substance", "units": {"hERG current change (%, negative = inhibition) at 10uM": "%"}, "values": [{"molecule": "C/C(=N\\NC(=O)c1ccc(F)cc1)c1ccc(N2CCOCC2)cc1", "hERG current change (%, negative = inhibition) at 10uM": -16.7}, {"molecule": "Cc1cc(NC(=O)/C=C/c2ccccc2)c(C(C)C)cc1O", "hERG current change (%, negative = inhibition) at 10uM": 10.7}, {"molecule": "CC(O)CNCCCOc1ccc(Cl)cc1C(C)(C)C.O=C(O)C(=O)O", "note": "(centres unmarked)", "hERG current change (%, negative = inhibition) at 10uM": -15.9}, {"molecule": "COc1ccc(Br)cc1CNCCc1ccc2c(c1)OCO2", "hERG current change (%, negative = inhibition) at 10uM": -60.7}, {"molecule": "NC(=S)NNC(=O)/C(=C/c1ccc(Br)cc1)NC(=O)c1ccccc1", "hERG current change (%, negative = inhibition) at 10uM": 40}, {"molecule": "COc1ccccc1C(=O)NC(CCSC)C(=O)N1CCC(Cc2ccccc2)CC1", "note": "(centres unmarked)", "hERG current change (%, negative = inhibition) at 10uM": -23.1}, {"molecule": "Cc1nc(SCC(=O)N2CCN(C(=O)c3ccco3)CC2)c2c(C)c(C)sc2n1", "hERG current change (%, negative = inhibition) at 10uM": -66.8}, {"molecule": "CS(=O)(=O)N(CC(=O)NCc1cccnc1)C1CCCCC1", "hERG current change (%, negative = inhibition) at 10uM": 5.98}, {"molecule": "COCCN1Cc2cccc(C(=O)Nc3ccc(S(=O)(=O)N4CCCCC4)cc3)c2C1=O", "hERG current change (%, negative = inhibition) at 10uM": -4.49}, {"molecule": "CCN(CC(=O)Nc1c(F)cccc1F)C(=O)c1cc([N+](=O)[O-])ccc1N1CCOCC1", "hERG current change (%, negative = inhibition) at 10uM": -4.57}, {"molecule": "CC1CC(Nc2ccccc2N)=CC(=O)O1", "note": "(centres unmarked)", "hERG current change (%, negative = inhibition) at 10uM": 11.7}, {"molecule": "Brc1nc(-c2ccccc2)nc(-c2ccccc2)c1Br", "hERG current change (%, negative = inhibition) at 10uM": -5.38}, {"molecule": "CCOc1ccc(CN2CCN(C/C=C/c3ccc(OC)cc3)CC2CCO)cc1", "note": "(centres unmarked)", "hERG current change (%, negative = inhibition) at 10uM": -88.7}, {"molecule": "O=C(CCCNC(=O)/C(=C/c1ccc(Br)cc1)NC(=O)c1ccccc1)OCc1ccccc1", "hERG current change (%, negative = inhibition) at 10uM": -38.8}, {"molecule": "COc1ccc(C(=O)C2CCCN(C(=O)C3CCOCC3)C2)c(C)c1", "note": "(centres unmarked)", "hERG current change (%, negative = inhibition) at 10uM": 27}, {"molecule": "CC(=O)c1ccc(NC(=O)CNCC(c2ccccc2)N(C)C)cc1.O=C(O)C(=O)O", "note": "(centres unmarked)", "hERG current change (%, negative = inhibition) at 10uM": 2.26}, {"molecule": "CO/N=C(\\Cn1ncc(N2CCCC2)c(Cl)c1=O)c1ccc(Cl)cc1", "hERG current change (%, negative = inhibition) at 10uM": -64}, {"molecule": "COc1ccccc1OCCNC(=O)C(=O)c1c[nH]c2ccccc12", "hERG current change (%, negative = inhibition) at 10uM": 5.02}, {"molecule": "CN(CC(=O)Nc1ccc(C#N)cc1)Cc1ccc(Cl)cc1", "hERG current change (%, negative = inhibition) at 10uM": -68.6}, {"molecule": "CCc1nc(Nc2ccccc2)c2nnn(Cc3ccccc3)c2n1", "hERG current change (%, negative = inhibition) at 10uM": 8.23}, {"molecule": "CCOc1cc(CNCc2ccccn2)cc(Cl)c1OC.Cl", "hERG current change (%, negative = inhibition) at 10uM": 29.6}, {"molecule": "COCCNc1c2c(nc3c(-c4ccccc4)c(C)nn13)CCC2", "hERG current change (%, negative = inhibition) at 10uM": 2.2}, {"molecule": "COc1ccc(C(=O)C2CCN(CC(=O)NCc3ccccc3)CC2)cc1", "hERG current change (%, negative = inhibition) at 10uM": -46.3}, {"molecule": "CCOC(=O)c1cc(C(=O)n2cc(Cl)cn2)nn1C", "hERG current change (%, negative = inhibition) at 10uM": 10.6}, {"molecule": "Cc1cc(C)c2c(SC(C)C)nc(N)nc2n1", "hERG current change (%, negative = inhibition) at 10uM": -4.12}, {"molecule": "NC(=O)c1cc(Cc2ccccc2)sc1NC(=O)c1ccco1", "hERG current change (%, negative = inhibition) at 10uM": -13.6}, {"molecule": "COc1ccc(C(C(=O)NC2CCCC2)N(C(=O)c2ccoc2C)c2ccccc2)cc1", "note": "(centres unmarked)", "hERG current change (%, negative = inhibition) at 10uM": -3.9}, {"molecule": "O=C1c2cccc3cccc(c23)C(=O)N1CCN1CCN(CC(O)COc2ccc3ccccc3c2)CC1", "note": "(centres unmarked)", "hERG current change (%, negative = inhibition) at 10uM": -11.7}, {"molecule": "Cc1cc(CNC(=O)COc2ccc(C)c(C)c2)c2ccccc2n1", "hERG current change (%, negative = inhibition) at 10uM": 2.15}, {"molecule": "COc1ccc(CNC(=O)COc2ccc([N+](=O)[O-])cc2)cc1", "hERG current change (%, negative = inhibition) at 10uM": -64.5}, {"molecule": "O=C(CCCN1C(=O)C(c2ccccc2)Oc2cccnc21)Nc1cccc(F)c1", "note": "(centres unmarked)", "hERG current change (%, negative = inhibition) at 10uM": -50.2}, {"molecule": "COc1ccc(-n2nnnc2SCC(=O)N2CCCc3ccccc32)cc1OC", "hERG current change (%, negative = inhibition) at 10uM": -13.4}, {"molecule": "O=C(/C=C/c1ccc([N+](=O)[O-])cc1)N1CCN(Cc2ccccc2)CC1", "hERG current change (%, negative = inhibition) at 10uM": -66.8}, {"molecule": "CCOc1ccccc1CN1CCN(Cc2cn(C)nc2-c2ccccc2)CC1CCO", "note": "(centres unmarked)", "hERG current change (%, negative = inhibition) at 10uM": -65.6}, {"molecule": "CC(=O)c1oc2ccccc2c1NC(=O)CN1CCCCC1.Cl", "hERG current change (%, negative = inhibition) at 10uM": 7.19}, {"molecule": "Cc1ccc(S(=O)(=O)N(C)CCCC(=O)NC(C)(C)C)cc1", "hERG current change (%, negative = inhibition) at 10uM": 13.3}, {"molecule": "CC(=O)c1ccc(N2CCN(S(=O)(=O)c3ccc4ccccc4c3)CC2)cc1", "hERG current change (%, negative = inhibition) at 10uM": 3.28}, {"molecule": "Cc1nn2c(NCCCN(C)C)c3c(nc2c1-c1ccccc1)CCC3", "hERG current change (%, negative = inhibition) at 10uM": -59.4}, {"molecule": "COc1ccc(CNC(=O)Cn2nc(Cc3cccnc3)c3ccccc3c2=O)cc1", "hERG current change (%, negative = inhibition) at 10uM": -43.3}, {"molecule": "CCOc1ccc(CC(=O)Nc2ccc(S(=O)(=O)N3CCCC3)cc2)cc1", "hERG current change (%, negative = inhibition) at 10uM": 10.4}, {"molecule": "Cc1cc(=O)oc2cc(OCCCC[n+]3ccccc3)ccc12.[Br-]", "hERG current change (%, negative = inhibition) at 10uM": 4.72}, {"molecule": "CCCN1CCN(CC(=O)Nc2cc(OCC)ccc2OCC)CC1.Cl", "hERG current change (%, negative = inhibition) at 10uM": -57.6}, {"molecule": "COc1ccc2oc(C(=O)OC(C)C(=O)N3CCC(C)CC3)c(C)c2c1", "note": "(centres unmarked)", "hERG current change (%, negative = inhibition) at 10uM": -5.44}, {"molecule": "CC(C)(C)n1cnc2cc(NCc3cccs3)ccc21", "hERG current change (%, negative = inhibition) at 10uM": -28.2}, {"molecule": "Cc1ccc(N2CC(C(=O)Nc3ccccc3C(=O)NC3CCCCC3)CC2=O)cc1", "note": "(centres unmarked)", "hERG current change (%, negative = inhibition) at 10uM": -5.81}, {"molecule": "CN(C(=O)COC(=O)c1ccccc1C(=O)N1CCN(c2ccccc2)CC1)c1ccccc1", "hERG current change (%, negative = inhibition) at 10uM": -17}, {"molecule": "COc1ccc(N2CCN(CCCNC(=O)Cn3c(=O)c4cccn4c4cccnc43)CC2)cc1", "hERG current change (%, negative = inhibition) at 10uM": -57.2}, {"molecule": "Cc1c(O)ccc2cc(S(=O)(=O)c3ccccc3)c(=O)oc12", "hERG current change (%, negative = inhibition) at 10uM": 13.8}, {"molecule": "CN1CCN(c2ccc([N+](=O)[O-])c(NCc3ccco3)c2)CC1", "hERG current change (%, negative = inhibition) at 10uM": -51.9}, {"molecule": "Cc1ccc(SCC(=O)N2CCC(C(N)=O)CC2)cc1", "hERG current change (%, negative = inhibition) at 10uM": 13.2}, {"molecule": "COCCn1c(SCCOc2ccccc2)nc2ccccc2c1=O", "hERG current change (%, negative = inhibition) at 10uM": -6.1}, {"molecule": "CCN(CC)CCn1c2c(c(SCC(=O)Nc3ccccc3Cl)nc1=O)CCCC2", "hERG current change (%, negative = inhibition) at 10uM": -55.6}, {"molecule": "O=C(CC1S/C(=N/N=C/c2cccs2)NC1=O)Nc1ccc(Cl)cc1", "note": "(centres unmarked)", "hERG current change (%, negative = inhibition) at 10uM": -3.86}, {"molecule": "Cn1nnnc1SCC(=O)Nc1ccc(N2CCOCC2)cc1", "hERG current change (%, negative = inhibition) at 10uM": 5.57}, {"molecule": "CN1CCN(c2ccccc2NC(=O)c2cccs2)CC1", "hERG current change (%, negative = inhibition) at 10uM": -47.5}, {"molecule": "Cc1cccc(CS(=O)(=O)c2ncc(CO)n2C)c1", "hERG current change (%, negative = inhibition) at 10uM": 16}, {"molecule": "Cc1cc(Cl)cc(C)c1OCCNCc1ccccc1.O=C(O)C(=O)O", "hERG current change (%, negative = inhibition) at 10uM": -3.66}, {"molecule": "CCCCOCCCn1c(N)c(C(=O)OCCOC)c2nc3ccccc3nc21", "hERG current change (%, negative = inhibition) at 10uM": -32.9}, {"molecule": "Cc1nn(CC(=O)N2CCN(c3ccccc3)CC2)c(C)c1[N+](=O)[O-]", "hERG current change (%, negative = inhibition) at 10uM": -9.49}, {"molecule": "O=C(Nc1ccc(N2CCN(C(=O)c3ccccc3)CC2)c(Cl)c1)c1cccnc1", "hERG current change (%, negative = inhibition) at 10uM": -31.2}, {"molecule": "CN(C)/C=N/c1[nH]ncc1C#N", "hERG current change (%, negative = inhibition) at 10uM": 16}, {"molecule": "O=c1nc2ccc(Cl)cn2c2ccc(S(=O)(=O)N3CCCCC3)cc12", "hERG current change (%, negative = inhibition) at 10uM": -0.392}, {"molecule": "COC(=O)c1ccc(C(=O)OC)c(NC(=O)CCS(=O)(=O)Cc2ccccc2)c1", "hERG current change (%, negative = inhibition) at 10uM": -2.41}, {"molecule": "CCN(c1ccccc1C)S(=O)(=O)c1cc2c3c(c1)CCC(=O)N3CCC2", "hERG current change (%, negative = inhibition) at 10uM": -11.2}, {"molecule": "CCc1cccc(Nc2cc(C)nc3nc(C)nn23)c1", "hERG current change (%, negative = inhibition) at 10uM": -25.3}]}]}
